From PubChem BioAssay (NCI)
This is part of a sample that, as a whole, favours compounds with a hit. Of some 83,000 tested, about 20% had one in any assay.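 Negative percent growth values reflect cell death: -40 means 40% of the cells present at the start died, and -100 means all died.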 A number with no mark means an inactive call. Calls of active or inactive are those of the source. The calls were made as follows: active = growth percent below 10; inactive = the rest.

tested on: NCI-H322M lung; assay: NCI-60 one-dose screen, 48 h (100 = growth as untreated, 0 = no growth, -100 = all killed); conditions: 10 µM unless noted

SMILES | growth
COc1ccc2c(c1)c(-c1nc(-c3c[nH]c4ncccc34)cs1)cn2CCCN1CCOCC1 | 42.1%
C[n+]1ccc(CCc2c[nH]c3ccccc23)cc1 | 93.4%
CC(C)CCN(CCC(C)C)CC(O)c1cc2c(c3ccccc13)CCCC2 (stereo unspecified) | 81.4%
CO[C@H]1CC(=O)n2c3ccccc3c3c4c(c5c6ccccc6n1c5c32)C(=O)NC4=O | 63.5%
COc1ccc(C2=CN3CC=CC3CC2=O)cc1 (stereo unspecified) | 108%
COc1cccc(/C=C/C(=O)c2cc3c(N)c(C(=O)Nc4cccc5ccccc45)sc3nc2C)c1 | 41.1%
Cc1ccc(CNc2ccc3nc(CCC(C)C)[nH]c3c2)cc1 | 100%
COc1ccc(/C(C)=C(/c2ccc(OCCCN(C)C)cc2)c2ccc(OC(=O)c3ccccc3)cc2)cc1 | 87%
COC(=O)CC[C@@H]1O[C@@H](c2ccc(F)cc2)[C@@H](O)[C@H]1O | 106%
O=C1/C=C/[C@@H](O)[C@@H]2C[C@@H](O)C[C@H]2/C=C/CCC[C@H](CCO)O1 | 29.3%
COc1cccc(-c2cc(-c3cccc(Cl)c3)c(C#N)c(=O)[nH]2)c1 | 89.5%
COc1ccc(CNc2c3ccccc3nc3ccccc23)c(OC)c1 | 40%
CCN(CC)c1ccc(CNc2cc(C)nc3ccccc23)cc1 | 80.3%
O=C1Nc2ccccc2/C1=C\c1c[nH]c2ccc(Br)cc12 | 64.2%
O=C(CCCCCNC(=O)c1cc(=O)c(O)co1)Nc1ccccc1 | 97.2%
CCOc1ccc(-n2nc(C(=O)NCc3ccccc3OC)nc2-c2cc(OC)c(OC)c(OC)c2)cc1 | 52.4%
COc1ccc(-c2nc(/C=C3\C(=O)N(C)c4ccccc43)c3ccccn23)cc1 | 88.3%
FC(F)(F)Oc1cccc(-c2cnc3ccc(-c4ccncc4)nn23)c1 | 27.4%
CCN1C(=O)N(CC)C2C1NN=c1s/c(=C3\C(=O)N(CC(C)C)c4ccccc43)c(=O)n12 (stereo unspecified) | 58.1%
COc1cc(OC)c(C(=O)C(CN(C)C)CN(C)C)cc1OC | 108%
Cc1ccc(/C=C/C(=O)c2ccc(-n3cc(CN4CCN(c5cc6c(cc5F)c(=O)c(C(=O)O)cn6C5CC5)CC4)nn3)cc2)cc1 | 94.3%
NC1(CO)COC(c2ccccc2)OC1 (stereo unspecified) | 100%
COc1cc(C2C(C(=O)OCc3ccccc3)=C(C)NC(C)=C2C(=O)OCc2ccccc2)cc(OC)c1OC | 58%
CC1=C(CCC(C)NCc2ccc(OCCCN3CCCCC3)cc2)C(C)(C)CCC1 (stereo unspecified) | -40.5% (active)
N#C/C(=C\c1ccc([N+](=O)[O-])cc1)n1nnc2cc(F)c(F)cc21 | 72.5%
CS(=O)(=O)c1ccc(NC(=O)c2ccccc2)nc1 | 111%
